# Bioassay records from PubChem.
# Most compounds without a hit are left out; they make up all but 21% or so of the library.
# TDP1 cell noCPT – qHTS for Inhibitors of human tyrosyl-DNA phosphodiesterase 1 (TDP1): qHTS in cells in absence of CPT | DT40 Tdp1-/- hTDP1 cells, no CPT, ATP luminescence, 48 h | Potency, µM (series often up to 46.2 µM), without a hit: top-dose activity change, negative = growth inhibition, actives largely listed as inhibitors | 420,000 compounds, 15% hits | AID 686978, 2013; also: potency is read from the fitted curve at half-maximal effect; % is scaled to controls: 0 for no effect and ±100 for the full control effect; nearly all actives have a fitted effect of over 55% in size
#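 Cells were dispensed at 400 per well, compounds added by pin tool, plates incubated ≥48 hr at 37 °C, then CellTiter-Glo added for 30 min at room temperature before luminescence reading. Line: DT40 Tdp1-/- complemented with hTDP1; camptothecin omitted.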
# IL1B secr inh – qHTS for Inhibitors of Inflammasome Signaling: IL-1-beta AlphaLISA Primary Screen. THP-1 LPS/ATP IL-1B secretion, AlphaLISA, 16 h; stronger effect = lower value. activity change, % at 57.5 µM. 360,000 compounds, 4.7% hits. AID 743279, 2014; in the data active = activity change below about -50%; inconclusive = mostly about -30% to -49%; also: % is scaled to controls: 0 for no effect and ±100 for the full control effect
#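 THP-1 cells pretreated 1 hr with compounds (up to 57.5 uM final), then stimulated with LPS (250 ng/mL final) plus ATP (1.25 mM final); secreted IL-1B measured by AlphaLISA after 16 hr, decreased signal indicating inhibition.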
# DRD3 antagonist – qHTS of D3 Dopamine Receptor Antagonist: qHTS | D(3) dopamine receptor (Homo sapiens), P35462 | D3R cells, DiscoveRx beta-arrestin luminescence, antagonist mode; stronger effect = lower value | max response, negative = inhibition, % | 360,000 compounds, 2.5% hits | AID 652054, 2013; in the data active = max response below about -50%; inconclusive = no clear call, values can overlap the other calls; also: % is scaled to controls: 0 for no effect and ±100 for the full control effect
# Target sequence (P35462 whole entry, looked up): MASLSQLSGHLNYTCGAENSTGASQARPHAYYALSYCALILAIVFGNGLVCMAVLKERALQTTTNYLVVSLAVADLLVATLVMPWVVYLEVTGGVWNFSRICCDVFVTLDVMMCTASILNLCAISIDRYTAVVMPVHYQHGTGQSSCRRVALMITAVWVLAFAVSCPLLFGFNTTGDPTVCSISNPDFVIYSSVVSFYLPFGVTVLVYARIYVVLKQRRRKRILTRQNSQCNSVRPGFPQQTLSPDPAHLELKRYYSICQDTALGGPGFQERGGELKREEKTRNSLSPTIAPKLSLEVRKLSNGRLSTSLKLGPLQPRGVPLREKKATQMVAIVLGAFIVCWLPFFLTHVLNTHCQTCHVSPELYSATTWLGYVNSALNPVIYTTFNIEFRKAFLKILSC
#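 Cells plated overnight at 1500 cells/well, then exposed to library compounds with dopamine controls for 90 minutes at 37 degrees C. DiscoveRx reagent added for 30–60 minutes at room temperature; luminescence read, quantitative HTS format.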
# DT40 TDP1 CPT – qHTS for Inhibitors of human tyrosyl-DNA phosphodiesterase 1 (TDP1): qHTS in cells in presence of CPT; chicken DT40 Tdp1-/-;hTDP1 cells + 20 nM CPT, ATP luminescence, 48 h; Potency, µM (series often up to 46.2 µM), without a hit: top-dose activity change, negative = growth inhibition, hits mostly inhibitors; 420,000 compounds, 12% hits; AID 686979, 2013; also: potency is read from the fitted curve at half-maximal effect; % is scaled to controls: 0 for no effect and ±100 for the full control effect; nearly all actives have a fitted effect of over 55% in size
#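 Chicken DT40 Tdp1-/- cells stably complemented with human TDP1 were seeded at 400 cells/well in medium containing 20 nM camptothecin, exposed to pin-transferred compounds, and grown at 37 °C for at least 48 hr. Viability was read as ATP luminescence.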
# ClpP mod – qHTS Assay for Activators of ClpP | 340,000 compounds, 1.9% hits | purified B. subtilis ClpP, FRET peptide cleavage, 20 min | ATP-dependent Clp protease proteolytic subunit (Bacillus subtilis (strain 168)), P80244 | Potency, µM (highest dose often 57.5 µM), for the others: top-dose activity change, negative = active; active = well fitted falling curve with a large enough effect; inconclusive = small, poorly fitted or top-dose-only effect; inactive = no such curve, though single readings can be large or run the other way; also: potency is read from the fitted curve at half-maximal effect; the source files actives as falling curves though it sought activators and does not explain the sign; nearly all actives have a fitted effect of over 65% in size
# Target sequence (P80244 whole entry, looked up): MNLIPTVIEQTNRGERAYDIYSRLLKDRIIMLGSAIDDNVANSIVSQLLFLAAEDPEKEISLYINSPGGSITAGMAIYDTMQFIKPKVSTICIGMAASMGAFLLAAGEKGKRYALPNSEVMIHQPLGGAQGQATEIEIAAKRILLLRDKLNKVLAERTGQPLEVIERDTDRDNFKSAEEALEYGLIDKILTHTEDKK
#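 Purified B. subtilis ClpP, 10 microg/mL final in Tris/HCl pH8 with KCl, BSA, glycerol and Tween-20, cleaved an Abz/nitrotyrosine-quenched decapeptide. Fluorescence (ex 320, em 430) was read at 0 and 20 min at room temperature. Delta was normalized to 5.8 microM ADEP and DMSO/no-enzyme controls.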
# D3 ag – qHTS of D3 Dopamine Receptor Agonist: qHTS; max activation, %; D3R DiscoveRx beta-arrestin cells, luminescence, 90 min; D(3) dopamine receptor (Homo sapiens), P35462; 410,000 compounds, 0.58% hits; in the data active = max activation above about 30%; also: 0% is about no effect
#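 Agonist mode: compounds and dopamine controls were applied to plated cells for 90 min at 37 degrees C after an overnight attachment at 1500 cells/well. Luminescent read-out followed 30 - 60 minutes at room temperature with DiscoveRx detection reagent.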
# * hit, by the source's call; i = inactive; u = inconclusive; x = no result shown; ! = a repeat was not active; [ ] = another dose, or the depositor's remark. Unless noted, calls follow the shape of the dose curve; as a rule, active = well fitted inhibition curve with a large enough effect; inconclusive = small, poorly fitted or top-dose-only effect; inactive = flat fitted curve, though single readings scatter.
SMILES,TDP1 cell noCPT,IL1B secr inh,DRD3 antagonist,DT40 TDP1 CPT,ClpP mod,D3 ag
COCCn1c(=O)[nH]c2cc(C(=O)OC)ccc2c1=O,-5%,65,20,6%,28µM*,5
Cc1cccc(C(=O)Nc2ccccc2OCc2cc(=O)n3ccccc3n2)c1,-12%,x,x,-11%,4%,5
CCC(Oc1ccccc1)C(=O)N[C@@H]1C(=O)N2[C@@H]1SC(C)(C)[C@@H]2C(=O)O (some centres not stated),0%,x,x,0%,x,7
CCc1ccc2c(c1)-c1ccccc1S(=O)(=O)N2CC(=O)N1CCCCC1,u,x,x,u,-4%,-14
CCCCc1c(C)c(C#N)c2[nH]c3ccccc3n2c1=O,16µM*,54,71,23µM*,u,4
CCCC(=O)Nc1ccc2c(c1)nc(CCN1CCN(c3ccccn3)CC1)n2C,-12%,11,-5,1%,x,57*
NC(c1ccccc1)c1csc(Nc2ccccn2)n1 (configuration not stated),21µM*,u,-3,u,-9%,-9
O=C(CCCN1C(=O)/C(=C/c2ccc(F)cc2)SC1=S)NC1CCS(=O)(=O)C1 (configuration not stated),u,19,9,18µM*,1%,4
CCCCCCC(=O)Nc1nc(C)c(-c2csc(Nc3ccc(Cl)cc3)n2)s1,4.6µM*,7,2,2.3µM*,-5%,8
N#Cc1ccc(OCC(=O)N2CCN(S(=O)(=O)c3cccc(Cl)c3)CC2)cc1,-20%,-11,1,-6%,1%,6
CCOC(=O)C1CCN(C(=O)c2cccc(S(=O)(=O)N3CCCc4ccccc43)c2)CC1,23µM*,-7,u,u,x,-17
Nc1nnc2c(n1)[nH]c1ccccc12,u,x,x,-19%,0%,5
COc1ccc(C(C)=O)cc1CSc1nc(Nc2ccc(F)c(F)c2)c2ccccc2n1,23µM*,x,x,u,-13%,10
COc1ccc(-n2ncc(C(=O)Nc3ccc4c(c3)OCO4)c2C2CCN(C(=O)OC(C)(C)C)CC2)cc1,u,x,x,u,-1%,4
OC1CCCC1NCc1ccnc2cc(Cl)ccc12 (configuration not stated),16µM*,-4,-5,u,x,2
C=CCN1C(=O)C(O)(CC(=O)c2ccc(N)cc2)c2ccccc21 (configuration not stated),u,-9,u,u,-6%,-3
Clc1ccc2nsnc2c1NC1=NCCN1,-1%,8,16,3%,1%,6
CCC(=O)N1CCc2cc(S(=O)(=O)NC(C(=O)NCc3ccccc3Cl)C(C)C)ccc21 (configuration not stated),-6%,x,x,-6%,3%,-7
Cc1onc(-c2ccccc2Cl)c1C(=O)NCCn1c(C)cc2ccccc21,29µM*,-10,11,u,0%,1
O=C(Nc1cccc(-n2cccn2)c1)C1CCCN(Cc2ccc(C#CCCO)cc2)C1 (configuration not stated),21µM*,i,-21,u,-4%,-9
CC(=O)c1ccc(F)c(-c2cc(C)cc3c2OC(CNC(=O)C2CCCCN2C)C3)c1 (configuration not stated),u,x,x,-6%[9.04 µM],x,x
COc1cccc(-c2ncnn2-c2sc3c(c2C#N)CCCCC3)c1OC,u,x,x,-17%,1%,6
CCc1ccc(-n2nc3ccc(NC(=O)c4ccc(C#N)cc4F)cc3n2)cc1,x,x,x,x,3%,2
COc1ccc(N2CCN(C(=O)CCc3nnc4n(C)c(=O)c5sccc5n34)CC2)cc1,0%,x,x,-2%,-1%,0
O=[N+]([O-])c1ccc(S(=O)(=O)N2CCN(c3ccnc4cc(Cl)ccc34)CC2)cc1,u,-18,-11,18µM*,2%,1
SMILES,TDP1 cell noCPT,IL1B secr inh,DRD3 antagonist,DT40 TDP1 CPT,ClpP mod,D3 ag
CCC(=O)Nc1ccc2nc(SCC(=O)N3CCOCC3)sc2c1,-7%,0,-11,1%,x,2
CN(C)C(=O)c1cc(C(=O)c2ccccc2Br)c[nH]1,-30%,10,12,-18%,-1%,3
CN1CCN(c2nc(-c3ccccc3)ncc2S(=O)(=O)c2ccccc2)CC1,u,-52*,-79*,-10%,-1%,-38
Cc1ccccc1OCCNC(=O)/C=C/c1ccc([N+](=O)[O-])cc1,u,-70*,3,1%,-1%,1
O=C(CNC(=O)c1ccc(OC(F)F)cc1)Nc1cccc(S(=O)(=O)N2CCCC2)c1,-11%,5,-19,-21%,2%,-21
CC(C)C[C@@H](CNCC(=O)[C@H](C)NC(=O)c1[nH]cnc1C(=O)N[C@@H](C)CN)NC(=O)c1nc[nH]c1C(=O)N[C@@H](CC(=O)O)C(=O)O,-6%,17,-12,1%,1%,32*
O=C(CSc1cn(CC(=O)N2CCCCC2)c2ccccc12)Nc1ccc(C(F)(F)F)cc1,-23%,x,x,-16%,1%,17
Cc1ccc(NC(=O)CNCc2ccc(Cl)cc2Cl)cc1S(=O)(=O)N(C)C,18µM*,23,0,u,x,-6
Cc1nn(Cc2cccc(C(=O)Nc3ccn(Cc4ccccc4F)n3)c2)c(C)c1[N+](=O)[O-],u,0,-4,23µM*,1%,-2
COc1ccccc1CNC(=O)Cn1c(-c2cccs2)cc2cc(F)ccc21,u,x,x,u,32µM*,1
COCCN1C[C@@H](CO)O[C@@H](n2cnc3c(NC4CC4)ncnc32)C1,2%,u,8,-14%,-3%,-13
Cc1cc(C)c(Cn2cnc3ccccc32)c(C)c1,-19%,u,-18,-25%,x,3
c1ccc(Nc2ncnc3sccc23)cc1,-14%,6,-11,-2%,x,3
Cc1cccc(-n2c(SCC(=O)NCc3ccco3)nc3ccccc3c2=O)c1,u,u,-12,10µM*,-4%,-3
CCOc1ccc(OCCC(=O)OCC(=O)N(CC)c2c(N)n(Cc3ccccc3)c(=O)[nH]c2=O)cc1,u,-1,4,u,1%,-2
O=C(COc1ccc(C(=O)c2ccccc2)cc1)NCc1ccc(F)cc1,1µM*,-3,-14,0.92µM*,u,-3
